# Reference: PubChem BioAssay (NCATS)
# Records with an inconclusive call do not appear. Unmarked numbers belong to inactive results. Active and inactive are the calls of the source. Calls come from the whole dose curve; as a rule, active = well fitted inhibition curve with a large enough effect; inconclusive = small, poorly fitted or top-dose-only effect; inactive = flat fitted curve, though single readings scatter.
# Test: BET inhibitor-based combinations targeting novel dependencies in MECOM-rearranged (r) AML: AML-194 cell line (AID 2202237; note: nearly all actives have a fitted effect of over 40% in size;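 for viability (% of control): plate controls were vehicle wells for no effect and wells without cells for full effect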)
# Conditions: AML-194 (MECOM-r AML) viability, CellTiter-Glo, 48 h; series mostly up to 46 µM; viability (% of control): at the top concentration
# Text: Ecotropic viral insertion site 1 (EVI1) is located on chromosome 3q26.2 as part of the MECOM (MDS and EVI1 complex) locus. Under normal hematopoiesis, EVI1 is a regulator of hematopoietic stem cell maintenance and self-renewal and EVI1 levels decrease as the cells differentiate. In approximately 5-10% of de novo acute myeloid leukemia (AML) EVI1 is aberrantly expressed, including Chromosomal inv(3)(q21;q26.2) or t(3;3)(q21;q26.2) alterations (MECOM-r) that account for about 50% of AML with EVI1 overexpression 31. AMLs with high levels of EVI1 have a poor prognosis and an overall survival time averaging between 10-14 months. EVI1 overexpression confers resistance in leukemia cells, highlighting the need to develop new targeted therapies for EVI1 overexpressing AMLs.
# Here, we performed an unbiased chemical drug screening by evaluating the single agent activity of a collection of 2,480 oncology-focused, approved and investigational drugs (NCATS Mechanism Interrogation Plates, MIPE v5.0) against a panel of seven AML cell lines. These included four MECOM-r cell-lines (AML-191, AML-194, UCSD-AML1 and HNT-34) and three non-MECOM-r AMLs (MV4-11, OCI-AML3 and SET-2). Exploiting the mechanistic redundancy built in the library, we identified target-level sensitivities in MECOM-r AML cells and relative activity as compared to other AML subtypes.
# A collection of 2480 mechanistically annotated dugs (MIPE v5.0) was used to screen four 3q26.2 rearranged AML cell lines and three non-3q26.2 rearranged AML cell lines. This library purposely exploits redundancy by including multiple inhibitors of key onco-targets, while simultaneously encompassing mechanistic diversity, targeting more than 800 distinct mechanisms of action. Briefly, cells were seeded in 5 uL of growth media using a Multidrop Combi dispenser into 1536 well white polystyrene tissue culture treated plates (Corning) at a density of 500cells/well. For each cell-line, for each of the 2480 drugs in MIPE v5.0 library, an 11-point dose curve was generated via a 1536 pin-tool. Plates were incubated for 48 hr at standard incubator conditions, covered by a stainless steel gasketed lid to prevent evaporation. Cell viability was determined by luminescence based, Cell Titer Glo assay (Promega). In detail, 3 uL of Cell Titer Glo were added to each well and plates were incubated at room temperature for 15 min with a stainless-steel lid in place. Luminescence readings were taken using a Viewlux (PerkinElmer) with a 2 s exposure time per plate. Compound dose-response curves were normalized to DMSO and empty well controls on each plate. Quantitative drug activity data from dose-response curves was determined utilizing area Under the Curve (AUC) and Z-transformed AUC (Z-AUC, a mean-centering transformation applied to each individual cell-line screened).
# Potency is the fitted concentration of half-maximal effect.
SMILES,Potency,viability (% of control)
C[C@@H]1O[C@@H](O[C@H]2C[C@@H](O)[C@]3(CO)[C@H]4[C@H](O)C[C@]5(C)[C@@H](C6=CC(=O)OC6)CC[C@]5(O)[C@@H]4CC[C@]3(O)C2)[C@H](O)[C@H](O)[C@H]1O,46.8 nM (active),–
Cc1ccccc1-n1c(Cn2cnc3c(N)ncnc32)nc2cccc(C)c2c1=O,–,106%
C[C@@H]1CN(Cc2ccc(F)cc2)CCN1C(=O)COc1ccc(Cl)cc1NC(N)=O,18600 nM (active),–
Cc1cc(SCc2sc(-c3ccc(C(F)(F)F)c(F)c3)nc2C)ccc1OCC(=O)O,–,90%
COC(=O)[C@]12CCC(C)(C)C[C@H]1[C@H]1C(=O)C=C3[C@@]4(C)C=C(C#N)C(=O)C(C)(C)[C@@H]4CC[C@@]3(C)[C@]1(C)CC2,2630 nM (active),–
CC(C)c1cccc(C(C)C)c1O,–,117%
CC1(C)CC[C@]2(NC(=O)C(C)(F)F)CC[C@]3(C)[C@H](C(=O)C=C4[C@@]5(C)C=C(C#N)C(=O)C(C)(C)[C@@H]5CC[C@]43C)[C@@H]2C1,1860 nM (active),–
CCN(CC)C(=O)c1ccc(C2=CC3(CCNCC3)Oc3cccc(O)c32)cc1,–,93.8%
C[C@]12CC[C@H]3[C@@H](CC[C@@]45O[C@@H]4C(O)=C(C#N)C[C@]35C)[C@@H]1CC[C@@H]2O,–,103%
CC1(C)CC(O)CC(C)(C)N1O,–,113%
O=C1CC[C@@]2(O)[C@H]3Cc4ccc(O)c5c4[C@@]2(CCN3CC2CC2)[C@H]1O5,–,108%
CN[C@@H]1Cc2cccc3[nH]c(=O)n(c23)C1,–,119%
CCNC(=O)CC1N=C(c2ccc(Cl)cc2)c2cc(OC)ccc2-n2c(C)nnc21 (stereo not given),–,72.4%
CCC1(c2ccc(N)cc2)CCC(=O)NC1=O (stereo not given),–,104%
C[C@]12CC[C@@H]3c4ccc(OC(=O)N(CCCl)CCCl)cc4CC[C@H]3[C@@H]1CC[C@@H]2OP(=O)(O)O,–,104%
CC1=C2C[C@H]3[C@@H](CC=C4C[C@@H](O)CC[C@@]43C)[C@@H]2CC[C@]12O[C@@H]1C[C@H](C)CN[C@H]1[C@H]2C,–,101%
Fc1ccc(C(OCCN2CCN(CCCc3ccccc3)CC2)c2ccc(F)cc2)cc1,23500 nM (active),–
CN1C(=O)[C@@H](NC(=O)[C@H](CCC(F)(F)F)[C@H](CCC(F)(F)F)C(N)=O)N=C(c2ccccc2)c2ccccc21,–,118%
CNC(=O)c1ccc(N2C(=S)N(c3ccc(C#N)c(C(F)(F)F)c3)C(=O)C23CCC3)cc1F,–,96.2%
CCCCCC[C@H]1C(=O)O[C@H](C)[C@H](NC(=O)c2cccc(NC=O)c2O)C(=O)O[C@@H](C)[C@@H]1OC(=O)CC(C)C,–,95.9%

SMILES,Potency,viability (% of control)
O=C(O)C(=O)c1cn(Cc2ccccc2)c2ccc(-c3ccc(OC(F)(F)F)cc3)cc12,–,101%
COc1ccc(C(=O)c2c(C)n(CCN3CCOCC3)c3cc(I)ccc23)cc1,9340 nM (active),–
Cc1[nH]ncc1-c1cc2nc([C@@H]3CC4CCN3CC4)[nH]c(=O)c2s1,9340 nM (active),–
C/C=C(\C)C(=O)N[C@@H](c1ccccc1)[C@@H](O)C(=O)O[C@H]1C[C@@]2(O)[C@@H](OC(=O)c3ccccc3)[C@@H]3[C@]4(OC(C)=O)CO[C@@H]4C[C@H](O)[C@@]3(C)C(=O)[C@H](OC(C)=O)C(=C1C)C2(C)C,74.2 nM (active),–
CC(C)[C@]12O[C@H]1[C@@H]1O[C@@]13[C@@]1(C)CCC4=C(COC4=O)[C@@H]1C[C@@H]1O[C@@]13C2=O,332 nM (active),–
C#CCN(C)[C@H](C)Cc1ccccc1,–,100%
O=c1[nH]c2ccc(Cl)cc2c(N[C@@H]2CN3CCC2CC3)c1-c1nc2ccccc2[nH]1,332 nM (active),–
C=C[C@H]1CN2CCC1C[C@@H]2[C@@H](O)c1ccnc2ccccc12 (stereo not given in full),–,110%
C[C@]12CCC(=O)C(O)=C1CC[C@@H]1[C@@H]2CC[C@]2(C)C(=O)CC[C@@H]12,–,107% [at 92.2 µM]
c1ccc2c(CN3CCNCC3)cccc2c1,–,104%
C#C[C@]1(O)C=C[C@H]2[C@@H]3CCC4=CC(=O)CC[C@@H]4[C@H]3CC[C@@]21CC,–,101%
C[C@H]1[C@H](O)[C@@H](C)/C=C/C=C/CC/C=C/C=C/C=C/C=C/[C@H](O[C@@H]2O[C@H](C)[C@@H](O)[C@H](N)[C@@H]2O)C[C@@H]2O[C@](O)(C[C@@H](O)[C@H](O)CC[C@@H](O)C[C@@H](O)C[C@@H](O)CC(=O)O[C@H]1C)C[C@H](O)[C@H]2C(=O)O,–,88.1%
CC(=O)Nc1ccc(OC[C@](C)(O)C(=O)Nc2ccc([N+](=O)[O-])c(C(F)(F)F)c2)cc1,–,95.9%
N[C@@H]1C[C@H]1c1ccccc1,–,103%
CC1(N2CCC(n3c([C@@H]4CCCNC4)nc4ccccc43)CC2)CCCCCCC1,26300 nM (active),–
CC(C)[C@]12O[C@H]1[C@@H]1O[C@]13[C@]1(O[C@H]1C[C@H]1C4=C(CC[C@@]13C)C(=O)OC4)[C@@H]2O,46.8 nM (active),–
CC[C@H]1/C=C\C=C/C[C@@H](C)[C@H](O)[C@@](C)(O)C(=O)[C@@H](C)[C@H](O)[C@@H](C)C(=O)[C@@H](C)[C@H](O)[C@@H](C)/C=C\C(=O)O[C@@H]2[C@H](C)[C@H](CC1)O[C@]1(CC[C@H](C)[C@H](C[C@@H](C)O)O1)[C@H]2C,2950 nM (active),–
COC(=O)[C@@]12OC[C@]34[C@H]([C@@H](O)[C@@H]1O)[C@@]1(C)CC(=O)C(O)=C(C)[C@@H]1C[C@H]3OC(=O)[C@H](OC(=O)/C=C(\C)C(C)C)[C@@H]24,5.9 nM (active),–
COc1cc(C)[nH]c(=O)c1CNC(=O)c1c(C)n([C@H](C)C2CCOCC2)c2ccccc12,–,118%
CN1C(=O)COc2c(C(=O)NC3CN4CCC3CC4)cc(Cl)cc21 (stereo not given),–,114%
